# From PubChem BioAssay (NCATS)
# Unmarked numbers belong to inactive results. Results filed as inconclusive are left out. Active and inactive are the calls of the source. Unless noted, the call rests on the fitted dose curve; in most records, active means well fitted curve in either direction with a large enough effect (not every such curve was filed as active); inconclusive means small, poorly fitted or top-dose-only effect, or another doubt; inactive means flat fitted curve, though single readings scatter.
# How the values were obtained:
# [1] = AP1 Signaling Pathway (AID 357); conditions: ME-180 AP-1-bla reporter, EGF-induced, beta-lactamase ratio, 5 h; at 17.2 µM (top of the series) unless noted;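 further: ME-180 reporter cells stimulated with EGF at its EC50 level; on the % scale 0 is the no-effect control and ±100 the full control effect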
# Procedure, shortened: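 Titration-series screen for positive or negative modulators of EC50 EGF-induced signaling in ME-180 cells carrying an AP-1-driven beta-lactamase reporter. After 5 hours at 37 degrees Celsius, CCF4 460nm/530nm emission ratio gave %Activity; AC50 values derived.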
# [2] = NFAT Signaling Pathway (AID 444); conditions: Jurkat NFAT-bla M1, carbachol, beta-lactamase ratio, 5 h; at 17.2 µM (top of the series) unless noted;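 further: carbachol stimulus at about its EC50 of 1 µM final; on the % scale 0 is the no-effect control and ±100 the full control effect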
# Procedure, shortened: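 Jurkat cells with NFAT-driven β-lactamase reporter and co-expressed M1 receptor, stimulated with carbachol (final 1 uM, ~EC50), compound titration, 5 h at 37 °C. CCF4 loaded 1 h at RT; 460/530 nm ratio gave %activity and AC50.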
# [3] = Stat Signaling Pathway (AID 446);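 further: ME-180 cervical cancer cells given 40 pM IL-6 alongside compound; SIE-controlled beta-lactamase reporter measured as 460/530 nm FRET emission ratio; on the % scale 0 is the no-effect control and ±100 the full control effect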
# Procedure, shortened: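 Compound effects on IL-6-induced STAT reporter activity were measured in ME-180 cells. After overnight culture, cells were co-treated with 40 pM IL-6 for 5 hrs before beta-lactamase substrate loading at room temperature.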
# [4] = target: Glucocorticoid receptor (Homo sapiens) (UniProt P04150); test: GR-GFP Redistribution (AID 450;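 active means compounds whose dose series gives a full or clear partial fitted curve of increased nuclear translocation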; further: potency means the concentration at half of the fitted maximal effect); conditions: U2OS GR-GFP nuclear translocation, laser cytometry, 2 h
# Chain of Glucocorticoid receptor (Homo sapiens) (P04150 whole entry, looked up): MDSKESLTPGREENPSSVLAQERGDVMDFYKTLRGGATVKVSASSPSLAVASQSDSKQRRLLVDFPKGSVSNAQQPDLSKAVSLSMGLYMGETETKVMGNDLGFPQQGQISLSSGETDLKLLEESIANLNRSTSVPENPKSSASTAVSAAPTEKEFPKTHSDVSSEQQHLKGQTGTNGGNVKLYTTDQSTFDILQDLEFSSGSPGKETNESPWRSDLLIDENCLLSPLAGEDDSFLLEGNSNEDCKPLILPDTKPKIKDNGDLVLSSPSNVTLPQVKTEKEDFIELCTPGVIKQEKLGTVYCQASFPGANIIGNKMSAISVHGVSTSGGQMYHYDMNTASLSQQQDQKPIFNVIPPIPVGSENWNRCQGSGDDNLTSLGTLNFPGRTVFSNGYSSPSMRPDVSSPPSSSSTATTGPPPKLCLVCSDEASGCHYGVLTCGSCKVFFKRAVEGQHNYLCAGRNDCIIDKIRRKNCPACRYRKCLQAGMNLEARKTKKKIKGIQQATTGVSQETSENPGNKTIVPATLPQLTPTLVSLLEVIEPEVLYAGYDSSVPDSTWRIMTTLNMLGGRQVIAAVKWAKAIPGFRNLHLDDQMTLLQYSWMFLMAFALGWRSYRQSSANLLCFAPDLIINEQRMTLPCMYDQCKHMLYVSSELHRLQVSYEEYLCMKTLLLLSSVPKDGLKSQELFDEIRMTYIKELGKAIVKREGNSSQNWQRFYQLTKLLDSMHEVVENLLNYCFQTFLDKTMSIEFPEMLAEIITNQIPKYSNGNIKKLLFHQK
# [5] = target: Cytochrome P450 2C9 (Homo sapiens) (UniProt P11712); test: qHTS Assay for Inhibitors and Substrates of Cytochrome P450 2C9 (AID 883; active means well fitted curve in the direction sought with a large enough effect; an effect the other way counts as inactive or inconclusive; further: on the % scale 0 is the no-effect control and ±100 the full control effect; nearly all actives have a fitted effect of over 60% in size)
# Chain of Cytochrome P450 2C9 (Homo sapiens) (P11712 whole entry, looked up): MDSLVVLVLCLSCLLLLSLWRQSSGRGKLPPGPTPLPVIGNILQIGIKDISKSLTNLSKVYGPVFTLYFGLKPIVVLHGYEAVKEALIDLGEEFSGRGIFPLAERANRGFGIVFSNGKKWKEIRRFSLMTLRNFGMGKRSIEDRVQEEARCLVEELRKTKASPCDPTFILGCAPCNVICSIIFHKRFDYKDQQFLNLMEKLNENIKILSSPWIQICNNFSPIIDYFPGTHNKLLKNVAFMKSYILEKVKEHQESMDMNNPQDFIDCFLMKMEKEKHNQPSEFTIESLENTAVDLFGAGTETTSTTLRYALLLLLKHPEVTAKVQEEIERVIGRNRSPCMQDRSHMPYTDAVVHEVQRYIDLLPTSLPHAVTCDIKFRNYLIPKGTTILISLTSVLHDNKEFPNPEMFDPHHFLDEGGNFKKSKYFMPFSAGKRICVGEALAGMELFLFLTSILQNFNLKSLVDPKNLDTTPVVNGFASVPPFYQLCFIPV
# Procedure, shortened: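 Signal: luciferase luminescence reporting luciferin produced by CYP2C9. Conditions: 10nM enzyme, Luciferin-H 100uM at KM, 25mM KPO4, 37C, 60 min NADPH-driven reaction. Reference: 57uM sulphaphenazole as 100% inhibition.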
# [6] = qHTS Assay for Identification of Small Molecule Antagonists for NFkB Signaling Pathway (AID 895; active means well fitted inhibition curve with a large enough effect in the signal ratio, with a control signal flat, not every such curve was filed as active; the % refers to the signal ratio; further: on the % scale 0 is the no-effect control and ±100 the full control effect)
# Procedure, shortened: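 ME-180 NFkB-bla cells (beta-lactamase under NFkB response element), plated overnight, treated with compound then 10 pM TNF alpha (about EC50) for 5 hrs at 37 C. LiveBLAzer FRET read at 460/530 nm emission, 405 nm excitation.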
# [7] = target: Cytochrome P450 2C19 (Homo sapiens) (UniProt P33261); test: qHTS Assay for Inhibitors and Substrates of Cytochrome P450 2C19 (AID 899; active means well fitted curve in the direction sought with a large enough effect; an effect the other way counts as inactive or inconclusive; further: on the % scale 0 is the no-effect control and ±100 the full control effect; nearly all actives have a fitted effect of over 60% in size)
# Chain of Cytochrome P450 2C19 (Homo sapiens) (P33261 whole entry, looked up): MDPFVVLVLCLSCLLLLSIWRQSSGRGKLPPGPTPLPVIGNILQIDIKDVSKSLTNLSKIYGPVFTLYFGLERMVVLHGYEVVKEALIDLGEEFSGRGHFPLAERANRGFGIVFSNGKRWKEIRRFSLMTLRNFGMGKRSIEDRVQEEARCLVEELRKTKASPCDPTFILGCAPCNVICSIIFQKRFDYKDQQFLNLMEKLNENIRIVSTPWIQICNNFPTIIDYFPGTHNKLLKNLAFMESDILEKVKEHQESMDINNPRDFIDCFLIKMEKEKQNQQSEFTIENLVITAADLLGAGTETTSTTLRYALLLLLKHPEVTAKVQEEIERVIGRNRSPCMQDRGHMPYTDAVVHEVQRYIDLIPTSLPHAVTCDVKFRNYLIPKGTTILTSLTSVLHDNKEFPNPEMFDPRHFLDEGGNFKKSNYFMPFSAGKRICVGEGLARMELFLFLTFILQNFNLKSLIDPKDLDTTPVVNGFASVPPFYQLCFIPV
# Procedure, shortened: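 Signal comes from luciferase acting on luciferin released by CYP2C19-mediated hydroxylation of Luciferin-H EGE, 10uM (KM). Assay mix: 5nM enzyme, 50mM KPO4; 60 min at 37C with NADPH regeneration. Data normalized against 57uM ketoconazole.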
# [8] = qHTS Assay for Identification of Small Molecule Antagonists for Thrombopoietin (TPO) Signaling Pathway (AID 918; active means well fitted curve in the direction sought with a large enough effect; an effect the other way counts as inactive or inconclusive; further: potency means the concentration at half of the fitted maximal effect; nearly all actives have a fitted effect of over 60% in size); conditions: TPO-dependent cell signaling reporter, antagonist mode
# Procedure, shortened: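 Inhibitors of TPO signaling are sought by stimulating IL-3-starved murine Ba/F3 cells (human TPO receptor, Glycoprotein IIb-driven luciferase) with TPO at its EC50 of 26 pM alongside compound. After 24 hrs at 37 C, reporter luminescence is measured.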
# [9] = target: Pyruvate kinase PKM (Homo sapiens) (UniProt P14618); test: qHTS Assay for Inhibitors of Human Muscle Pyruvate Kinase (AID 958; active means well fitted curve in the direction sought with a large enough effect; an effect the other way counts as inactive or inconclusive)
# Chain of Pyruvate kinase PKM (Homo sapiens) (P14618 whole entry, looked up): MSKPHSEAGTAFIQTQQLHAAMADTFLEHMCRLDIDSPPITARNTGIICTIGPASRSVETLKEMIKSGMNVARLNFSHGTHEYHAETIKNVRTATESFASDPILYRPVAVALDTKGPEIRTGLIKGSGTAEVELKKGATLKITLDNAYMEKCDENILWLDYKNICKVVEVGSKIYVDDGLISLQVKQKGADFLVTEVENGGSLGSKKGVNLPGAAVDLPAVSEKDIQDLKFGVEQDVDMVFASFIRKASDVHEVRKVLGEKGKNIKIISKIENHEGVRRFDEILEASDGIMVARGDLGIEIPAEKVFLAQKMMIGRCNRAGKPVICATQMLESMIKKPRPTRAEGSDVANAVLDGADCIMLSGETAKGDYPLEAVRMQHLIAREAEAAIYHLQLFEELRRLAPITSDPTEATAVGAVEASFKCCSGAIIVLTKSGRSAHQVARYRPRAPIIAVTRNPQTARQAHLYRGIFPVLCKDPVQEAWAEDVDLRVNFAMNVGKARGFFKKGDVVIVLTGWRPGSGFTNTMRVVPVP
# Procedure, shortened: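 Human PKM2 activity is measured as ATP generation, detected by luciferase-coupled luminescence. The enzyme (0.1 nM) acts on 0.5 mM PEP and 0.1 mM ADP for 1 h at ambient temperature; data are normalized to uninhibited and full-inhibition wells.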
# [10] = target: Ubiquitin carboxyl-terminal hydrolase 1 (Homo sapiens) (UniProt O94782); test: Inhibitors of USP1/UAF1: Pilot qHTS (AID 504865; active means well fitted curve in the direction sought with a large enough effect; an effect the other way counts as inactive or inconclusive;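 further: rhodamine fluorescence freed from ubiquitin-rhodamine substrate followed over time; top concentration of the series differs between compounds; on the % scale 0 is the no-effect control and ±100 the full control effect; nearly all actives have a fitted effect of over 35% in size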)
# Chain of Ubiquitin carboxyl-terminal hydrolase 1 (Homo sapiens) (O94782 whole entry, looked up): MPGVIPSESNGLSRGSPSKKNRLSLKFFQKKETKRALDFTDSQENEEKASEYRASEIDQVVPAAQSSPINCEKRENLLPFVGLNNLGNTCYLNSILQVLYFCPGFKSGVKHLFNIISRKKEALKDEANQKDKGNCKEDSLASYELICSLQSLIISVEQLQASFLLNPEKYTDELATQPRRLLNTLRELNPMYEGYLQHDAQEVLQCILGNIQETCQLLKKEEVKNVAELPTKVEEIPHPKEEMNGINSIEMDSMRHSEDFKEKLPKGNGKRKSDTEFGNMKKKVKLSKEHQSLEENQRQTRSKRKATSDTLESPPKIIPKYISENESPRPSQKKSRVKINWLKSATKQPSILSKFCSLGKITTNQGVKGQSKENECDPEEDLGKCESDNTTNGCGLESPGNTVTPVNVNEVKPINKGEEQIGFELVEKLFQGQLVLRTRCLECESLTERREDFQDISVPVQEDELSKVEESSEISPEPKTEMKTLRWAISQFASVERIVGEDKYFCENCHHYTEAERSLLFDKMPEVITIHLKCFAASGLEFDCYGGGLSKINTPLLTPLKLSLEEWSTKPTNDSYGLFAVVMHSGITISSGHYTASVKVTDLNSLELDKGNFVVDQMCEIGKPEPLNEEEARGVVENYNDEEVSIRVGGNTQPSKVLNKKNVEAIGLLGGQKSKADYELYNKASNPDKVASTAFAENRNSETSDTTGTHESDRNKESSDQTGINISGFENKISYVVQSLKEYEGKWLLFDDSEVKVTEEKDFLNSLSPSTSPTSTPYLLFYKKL
# Procedure, shortened: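 Kinetic fluorescence assay: 1nM USP1/UAF1, 15 min compound preincubation, then 150nM Ub-Rho; 480/540 nm.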
smiles,measurement,setting,value
COc1ccc2c(c1)c(C(=O)O)c(C)n2CC(C)C,"activity change, negative = inhibition",[1],12.3%
same,"activity change, negative = inhibition",[2],1.61%
same,outcome,[3],inactive
same,Potency,[4],> 20.6 µM
COc1ccc(C(=O)CC2C(=O)N(C)C(=O)N(C)C2=O)cc1,"activity change, negative = inhibition",[1],8.4%
same,"activity change, negative = inhibition",[2],-29.5%
same,outcome,[3],inactive
same,Potency,[4],> 20.6 µM
O=C1NC(=O)C(C/C=C/c2ccccc2)C(=O)N1,"activity change, negative = inhibition",[1],9.27%
same,"activity change, negative = inhibition",[2],-11.1%
same,outcome,[3],inactive
same,Potency,[4],> 20.6 µM
CN1CCc2c(c(N3CCCCC3)nc3n[nH]c(N)c23)C1,"activity change, negative = inhibition",[1],-3.37%
same,"activity change, negative = inhibition",[2],-4.59%
same,outcome,[3],inactive
same,Potency,[4],> 20.6 µM
CCN(CC)C(=O)N[C@H]1C[C@H]2c3cccc4[nH]cc(c34)C[C@@H]2N(C)C1,Potency,[5],inactive
same,Potency,[6],inactive
C=C(C)[C@@H]1CN[C@H](C(=O)O)[C@H]1CC(=O)O,Potency,[5],inactive
same,Potency,[7],inactive
CC(C)n1cc2c3c(cccc31)[C@@H]1C[C@H](C(=O)O[C@@H](C)[C@H](C)O)CN(C)[C@H]1C2,Potency,[6],inactive
N[C@@H](Cc1cc(O)c(O)cc1O)C(=O)O,Potency,[7],inactive
same,Potency,[8],12.6 µM (active)
same,Potency,[9],inactive
N[C@@H]1CCc2cc(O)c(O)cc2C1,Potency,[8],10 µM (active)
O=C1CC[C@]2(O)[C@H]3Cc4ccc(O)c5c4[C@@]2(CCN3CC2CC2)[C@@H]1O5,Potency,[10],inactive
C[C@H]1C[C@@H](C)C(=O)[C@@H]([C@H](O)CC2CC(=O)NC(=O)C2)C1,Potency,[10],inactive
